Bioassay records deposited in PubChem BioAssay by National Center for Advancing Translational Sciences (NCATS).
G9a block: G9a (human) methyltransferase inhibition; G9a H3K9 monomethylation, AlphaScreen, 2 h; hit rate 8.8% among 350,000; Potency, µM (highest dose often 102 µM), for the others: top-dose activity, negative = inhibition, hits mostly inhibitors; Q96KQ7; further: potency means the concentration at half of the fitted maximal effect; on the % scale 0 is the no-effect control and ±100 the full control effect; nearly all actives have a fitted effect of over 75% in size
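Signal arises when biotinylated H3K9 peptide, once monomethylated, bridges streptavidin donor and antibody-captured acceptor beads. Enzyme at 20 nM was preincubated 15 min with test compounds; peptide 500 nM and SAM 20 uM then reacted for 2 h.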
BAZ2B block: BAZ2B (human) inhibition; Q9UIF8; AlphaScreen BAZ2B-H3K14Ac peptide displacement; Potency, µM (titrated, usually from 114 µM), inactives show at the highest dose activity change, negative = inhibition, hits mostly inhibitors; hit rate 4.4% among 360,000; AID 504333; further: potency means the concentration at half of the fitted maximal effect; on the % scale 0 is the no-effect control and ±100 the full control effect; nearly all actives have a fitted effect of over 60% in size
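BAZ2B (50 nM) with biotin-H3(5-23)K14Ac peptide (50 nM) in PBS pH 7.4, 0.01% Tween-20, preformed 30 min, then compound 30 min at room temperature; top concentration 110uM. AlphaScreen streptavidin donor/nickel chelate acceptor beads (10 ug/mL final), 20 min dark, signal read.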
Six1-Eya2 blk: inhibitors of human Six1/Eya2 interaction. Q15475+O00167. AlphaScreen GST-Six1/His-Eya2 binding, biochemical; active compounds read low. activity change, % (no concentration beside the values). hit rate 0.56% among 360,000; in the data active means activity change below about -65%; inconclusive means mostly about -30% to -63%; further: on the % scale 0 is the no-effect control and ±100 the full control effect
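Homogeneous AlphaScreen proximity assay pairing GST-Six1 with His-tagged Eya2 (added as 5X mix: 250 nM and 500 nM) in 50 mM Tris pH 8.0, 300 mM NaCl, 1 mM TCEP. Glutathione donor and nickel acceptor beads; 1 h, 37 °C, dark.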
HP1b chromo inh: HP1-beta chromodomain-methylated histone interaction inhibition. Potency, µM (doses to about 114 µM), for inactives: top-dose activity change, negative = inhibition, usual class: inhibitors. AlphaScreen HP1-beta / biotin-H3K9me3 peptide binding. P83916. hit rate 0.56% among 390,000; further: potency means the concentration at half of the fitted maximal effect; nearly all actives have a fitted effect of over 70% in size
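AlphaScreen: HP1-beta (50 nM) preformed 30 min with biotin-H3(1-18)K9me3 peptide (50 nM) in PBS pH 7.4, 0.01% Tween-20. Compound added for 30 min at RT, then streptavidin donor/nickel chelate acceptor beads (10 ug/mL) for 30 min.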
JMJD2A Tudor inh: JMJD2A Tudor domain (human) inhibition; O75164; AlphaScreen JMJD2A-Tudor / H3K4me3 peptide binding; Potency, µM (highest dose often 114 µM), for inactives: at the highest dose activity change, negative = inhibition, hits mostly inhibitors; hit rate 4.4% among 390,000; further: potency means the concentration at half of the fitted maximal effect; on the % scale 0 is the no-effect control and ±100 the full control effect; nearly all actives have a fitted effect of over 50% in size
Target sequence (O75164 whole entry, looked up, the tested form may be a part): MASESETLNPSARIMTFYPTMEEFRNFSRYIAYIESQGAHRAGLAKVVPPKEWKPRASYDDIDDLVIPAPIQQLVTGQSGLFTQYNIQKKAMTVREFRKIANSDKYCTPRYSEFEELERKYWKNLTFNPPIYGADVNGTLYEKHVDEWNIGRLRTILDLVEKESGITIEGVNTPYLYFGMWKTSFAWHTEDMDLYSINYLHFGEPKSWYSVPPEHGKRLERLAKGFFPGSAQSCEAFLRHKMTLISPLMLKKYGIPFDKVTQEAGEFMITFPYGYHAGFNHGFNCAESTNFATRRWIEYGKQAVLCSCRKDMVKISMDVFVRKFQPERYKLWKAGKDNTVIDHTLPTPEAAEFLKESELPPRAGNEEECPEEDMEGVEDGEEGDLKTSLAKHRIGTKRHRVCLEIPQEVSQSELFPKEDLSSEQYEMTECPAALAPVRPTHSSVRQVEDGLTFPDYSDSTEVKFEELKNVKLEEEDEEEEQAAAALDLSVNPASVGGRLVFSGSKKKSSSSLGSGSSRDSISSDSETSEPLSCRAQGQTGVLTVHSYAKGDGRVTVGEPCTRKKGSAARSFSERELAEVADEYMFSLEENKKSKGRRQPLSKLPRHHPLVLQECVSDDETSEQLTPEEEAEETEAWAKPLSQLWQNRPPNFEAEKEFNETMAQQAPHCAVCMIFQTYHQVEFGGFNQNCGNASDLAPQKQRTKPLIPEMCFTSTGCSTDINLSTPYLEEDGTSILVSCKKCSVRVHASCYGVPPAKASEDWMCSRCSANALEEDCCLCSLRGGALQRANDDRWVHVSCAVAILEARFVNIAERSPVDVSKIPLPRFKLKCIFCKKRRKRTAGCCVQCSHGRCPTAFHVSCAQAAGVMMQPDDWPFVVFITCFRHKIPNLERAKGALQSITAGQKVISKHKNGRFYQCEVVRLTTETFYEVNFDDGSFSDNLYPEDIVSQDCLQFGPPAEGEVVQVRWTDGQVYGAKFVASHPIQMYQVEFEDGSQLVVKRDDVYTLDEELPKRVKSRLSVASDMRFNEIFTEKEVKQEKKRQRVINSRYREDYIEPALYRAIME
CtBP-E1A blk: CtBP/E1A binding inhibition; AlphaScreen GST-E1A/His-CtBP binding, 1536-well; active compounds read low; activity change, % (concentration not given with the values); hit rate 0.49% among 340,000; in the data active means activity change below about -65%; inconclusive means mostly about -30% to -63%; further: on the % scale 0 is the no-effect control and ±100 the full control effect
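GST-E1A and His-tagged CtBP (125 nM each as 5X stock) were preincubated with pin-transferred compound for 2 h at 37 °C in the dark, then glutathione donor and nickel acceptor beads were added for 1 h before AlphaScreen reading.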
* = called active by the depositor; ? = inconclusive; · = no result shown; [ ] = another dose, or the depositor's remark. Sampled rows, rich in hits. Any-hit rate of the full collection: about 10%. Unless noted, the call rests on the fitted dose curve; in most records, active means well fitted inhibition curve with a large enough effect; inconclusive means small, poorly fitted or top-dose-only effect; inactive means no such curve, though single readings can be large or run the other way.

SMILES	G9a block	BAZ2B block	Six1-Eya2 blk	HP1b chromo inh	JMJD2A Tudor inh	CtBP-E1A blk
COc1ccc(NC(=O)c2c(NCc3ccc(N(C)C)cc3)sc3c2CCC3)cc1	11µM*	32µM*	·	?	56µM*	·
COc1cccc(C2c3[nH]c4ccccc4c3C[C@H]3C(=O)N(C4CCN(Cc5ccccc5)CC4)CC(=O)N23)c1 (stereo partly drawn)	5%[12.7 µM]	?	-16	4%	?	-1
Cc1ccc(N2CCN(C(=O)c3cnn(-c4ccc(C)c(C)c4)c3C3CCNCC3)CC2)c(C)c1	-48%[59 µM]	?	·	-17%	?	·
Cc1ccc(NC(=O)Nc2nnc([C@H]3C[C@H](O)[C@@H](CO)O3)s2)cc1	·	·	11	·	·	-16
COc1ccc(-c2c(C)nn(Cc3ccccc3)c2N)cc1	45µM*	-35%	-7	9%	-29%	-22
O=C(CN1CCN(C(=O)c2ccco2)CC1)N1CCc2[nH]c3ccccc3c2C1	22µM*	-24%	-5	26%	-15%	3
CCc1oc(C(=O)OC)cc1CSC(=N)N	50µM*	-6%	-2	12%	-15%	2
C[C@H](CO)N1C[C@H](C)[C@@H](CN(C)C(=O)NC2CCCCC2)Oc2c(NC(=O)Nc3ccccc3)cccc2C1=O	·	·	28	57%	-14%	29
O=C1C(=Cc2ccco2)CCCC1=Cc1ccco1	·	·	-23	?	56µM*	0
CCCN(Cc1cccs1)C(=O)Nc1cc(C)cc(C)c1	-1%[59 µM]	12%	·	71%	21%	·
O=C(/C=C/c1ccccn1)c1cc(Cl)cc(Cl)c1O	50µM*	-35%	-3	16%	-1%[11.4 µM]	-17
COc1cc(/C=C2\SC(=S)N(CC(=O)Nc3ccc(O)cc3)C2=O)cc(OC)c1OC	9%	-14%	-7	38%	-5%	·
CCc1ccccc1N1C(=O)c2cccc3c(N4CCOCC4)c([N+](=O)[O-])cc(c23)C1=O	16µM*	?	?	-38%	?	-19
CCOC(=O)C1CCN(C(=O)COC(=O)c2ccc3[nH]c4c(c3c2)CCCC4)CC1	5%[2.33 µM]	?	-18	-24%	?	-13
O=C(CSc1nnc(-c2ccco2)o1)c1ccc[nH]1	40µM*	45µM*	4	6%	-26%	-5
CCOc1ccc(NC(=O)Cn2c(=O)nc(-c3ccccc3)c3ccccc32)cc1	0%[12.7 µM]	-3%	·	25%	5%	·
COc1ccc(Cn2c(SCc3ccccc3C)nc3cc(OC)c(OC)cc3c2=N)cc1	40µM*	?	·	·	·	·
COc1cc2c(cc1OC)C(C)N(C(=O)C1=NN(c3cccc(C)c3)C(=O)CC1)CC2 (stereo not drawn)	-11%	-19%[57.1 µM]	-5	34%	-12%	-4
Cc1ccn2c(C(=O)N/N=C\c3cccs3)c(C)nc2c1	?	6%	-8	32%	-18%	-6
Cc1cc(C)cc(OCC(=O)NNC(=S)NC(=O)C2CC2)c1	20µM*	4%	-12	25%	-34%	-15
c1cc2c(cc1NC1CCCCCC1)OCO2	7.9µM*	40µM*	-13	?	50µM*	-4
Cc1ccc2c(c1)c1c3n2CCN(CCC(=O)O)C3CCC1 (stereo not drawn)	45µM*	?	0	27%	-17%	2
Cc1ccc2nc(N3C(=O)C(O)=C(C(=O)c4ccc(C)o4)C3c3ccco3)sc2c1 (stereo not drawn)	?	50µM*	-4	-12%	50µM*	-1
CN(CC(=O)NCc1cccc(F)c1)C(=O)c1ccco1	8%[59 µM]	10%	6	-2%	-4%	5
CN(C(=O)c1ccc(OCC=C(c2ccccc2)c2ccccc2)cc1)c1ccccc1I	·	·	·	17%	-18%	·
Cc1cccc(N2C(=O)CC(Cn3nc(C)cc3C)C2=O)c1 (stereo not drawn)	15%	-18%	-3	36%	-9%	·
CCCCCC(=O)NC(Cc1ccc(OC)c([N+](=O)[O-])c1)C(=O)O (stereo not drawn)	1%	0%	-1	31%	?	·
